{
  "source": "PubChem BioAssay (NCATS)",
  "note": "Inconclusive results are not listed. A number with no mark means an inactive call. The source made the active and inactive calls. Calls come from the whole dose curve; as a rule, active = well fitted inhibition curve with a large enough effect; inconclusive = small, poorly fitted or top-dose-only effect; inactive = flat fitted curve, though single readings scatter.",
  "data": [
    {"assay": "qHTS of Trypanosoma Brucei Inhibitors: LOPAC Validation (AID 624147)", "conditions": "purified enzyme assay, luminescence, 45 min; series mostly up to 57.5 µM; activity change, negative = inhibition: at the top concentration", "text": "Members of the Trypanosomatidae family of parasitic protozoans cause a spectrum of diseases throughout the tropical and subtropical world. Sleeping sickness, caused by two subspecies of Trypanosoma brucei, is endemic to areas of sub-Saharan Africa, while Chagas' disease, a manifestation of Trypanosoma cruzi infection, is prevalent throughout Central and South America. In addition, many species of Leishmania are responsible for a range of cutaneous and visceral diseases, causing ulcers, destructive lesions and kalaazar, a lethal infection of the viscera. These diseases cause severe public health and economic burdens on populations that are often already caught in a tragic cycle of poverty, poor nutrition and disease. Collectively, parasites of the trypanosomatid family infect 30 million people worldwide (~500 million live in endemic areas), and account for ~130K deaths annually. Existing treatments have developed little in the past 50 years, and suffer from toxicity, poor efficacy and resistance; the goal of this project is to develop lead drugs that will be suitable for entry into pre-clinical trials.\nGlycolysis in axenically cultured T. cruzi, representing the intracellular pathogenic stage, is also essential for these parasites. {Engel, 1987} This project aims to discover and optimize selective inhibitors of the glycolytic enzyme pyruvate kinase (PYK) from Trypanosoma brucei, the parasite that causes sleeping sickness. […] Trypanosomatid PYKs show significant differences from their human counterparts including only 47-50% sequence identity and different allosteric and activation properties.{Callens, 1992} To this end, a qHTS was done against the MLSMR to discover inhibitors.\nNIH Molecular Libraries Probe Production Network [MLPCN]\nNIH Chemical Genomics Center [NCGC]\nPI Name: Malcolm Walkinshaw, University of Edinburgh\n2 uL of TbPYK/substrate buffer (columns 1-3, 5-48) are dispensed into Greiner white solid bottom 1536-well assay plates; column 4 receives only TEA buffer as 0x TbPYK controls. Compounds are then transferred via Kalypsys pin tool equipped with 1536-pin array (10 nL slotted pins, V&P Scientific, San Diego, CA). Following addition of compound, 2 uL of ADP (130 uM final concentration, all columns) is added to initiate the reaction. The plates are then incubated at room temperature for 45 minutes. Kinase-Glo Plus reagent is added (3 uL) and plates incubated for 10 minutes, before being transferred to a ViewLux high-throughput CCD imager (PerkinElmer) wherein single end-point measurements of luminescence are acquired using a clear filter. All reagents are diluted in an assay buffer consisting of 50 mM TEA (pH 7.2), 100 mM KCl, 10 mM MgCl2, 0.05% BSA and 0.01% Tween-20.\nAll screening operations will be performed on a fully integrated robotic system (Kalypsys, San Diego, CA) containing one RX-130 and two RX-90 anthropomorphic robotic arms (Staeubli, Duncan, SC). Library plates will be screened starting from the lowest and proceeding to the highest concentration. Vehicle-only plates, with DMSO being pin-transferred to columns 5-48, will be inserted uniformly at the beginning and the end of each library in order to monitor and record any shifts in the background, which can be affected by reagent dispensers or loss in enzyme activity over time. Screening data will be corrected, normalized, and concentration-effect relationships will be derived by using publicly-available curve fitting algorithms developed in-house (http://ncgc.nih.gov/pub/openhts).", "units": {"activity change, negative = inhibition": "%"}, "values": [
      {"smiles": "CC(=O)[C@H]1CCC2C3CC[C@H]4C[C@H](O)CC[C@]4(C)C3CC[C@@]21C", "note": "(stereo not given in full)", "activity change, negative = inhibition": -4.73},
      {"smiles": "NC(N)=NOCCC(N)C(=O)O", "note": "(stereo not given)", "activity change, negative = inhibition": -2.95},
      {"smiles": "C[C@@H](N)Cc1cnc[nH]1", "activity change, negative = inhibition": -1.48},
      {"smiles": "CCCN(CCC)C1CCc2ccc(O)cc2C1", "note": "(stereo not given)", "activity change, negative = inhibition": -10.9},
      {"smiles": "Cc1c(C(=O)c2cccc3ccccc23)c2cccc3c2n1[C@H](CN1CCOCC1)CO3", "activity change, negative = inhibition": -2.12},
      {"smiles": "c1ccc(C2(c3ccccc3)CC2C2=NCCN2)cc1", "note": "(stereo not given)", "activity change, negative = inhibition": -14.3},
      {"smiles": "CC[C@@]1(O)C(=O)OCc2c1cc1n(c2=O)Cc2cc3ccccc3nc2-1", "activity change, negative = inhibition": 2.52},
      {"smiles": "c1ccc2sc(C3(N4CCCCC4)CCCCC3)cc2c1", "activity change, negative = inhibition": -9.42},
      {"smiles": "O=C(N[C@H]1CN2CCC1CC2)c1ccc(Cl)cc1", "activity change, negative = inhibition": -8.84},
      {"smiles": "NC(=O)CN1CC(O)CC1=O", "note": "(stereo not given)", "activity change, negative = inhibition": -8.58},
      {"smiles": "CN1C2CCC1CC(OC(=O)c1cc(Cl)cc(Cl)c1)C2", "note": "(stereo not given)", "activity change, negative = inhibition": 3.96},
      {"smiles": "NCCc1c[nH]c2ccc(O)cc12", "activity change, negative = inhibition": 6.32},
      {"smiles": "CCCN1CCC[C@H](c2cccc(O)c2)C1", "activity change, negative = inhibition": -4.72},
      {"smiles": "CCCN1CCO[C@@H]2c3cc(O)ccc3OC[C@H]21", "outcome": "inactive"},
      {"smiles": "O=C(Cc1ccc(Cl)c(Cl)c1)N1CCCCC1CN1CCCC1", "note": "(stereo not given)", "activity change, negative = inhibition": 1.16},
      {"smiles": "C[C@]12N[C@H](Cc3ccccc31)c1ccccc12", "activity change, negative = inhibition": 5.3},
      {"smiles": "NC(=NCCC[C@H](N)C(=O)O)N[N+](=O)[O-]", "activity change, negative = inhibition": -9},
      {"smiles": "NC1CC1c1ccccc1", "note": "(stereo not given)", "activity change, negative = inhibition": -8.31},
      {"smiles": "CN[C@@H]1C[C@@H](c2ccc(Cl)c(Cl)c2)c2ccccc21", "activity change, negative = inhibition": -7.07},
      {"smiles": "CS(=N)(=O)CC[C@H](N)C(=O)O", "note": "(stereo not given in full)", "activity change, negative = inhibition": -7.4},
      {"smiles": "CC(Cc1ccc(O)cc1)NCC(O)c1cc(O)cc(O)c1", "note": "(stereo not given)", "activity change, negative = inhibition": -7.45},
      {"smiles": "NC(CCP(=O)(O)O)C(=O)O", "note": "(stereo not given)", "activity change, negative = inhibition": -1.03},
      {"smiles": "Cn1cnc(CCN)c1", "activity change, negative = inhibition": -2.36},
      {"smiles": "CNCCc1ccc(O)c(O)c1", "activity change, negative = inhibition": -7.68},
      {"smiles": "Clc1cnc(Oc2ccc(Oc3ncc(Cl)cc3Cl)cc2)c(Cl)c1", "activity change, negative = inhibition": -7.49},
      {"smiles": "C[C@@H]1O[C@H](C[N+](C)(C)C)C[C@H]1O", "activity change, negative = inhibition": -5.56},
      {"smiles": "Oc1ccc2c3c1O[C@H]1c4[nH]c5c(c4C[C@@]4(O)[C@@H](C2)N(CC2CC2)CC[C@]314)C[C@@]1(O)[C@H]2Cc3ccc(O)c4c3[C@@]1(CCN2CC1CC1)[C@H]5O4", "activity change, negative = inhibition": -5.88},
      {"smiles": "CC[C@@H](C(N)=O)N1CCCC1=O", "activity change, negative = inhibition": -15.7},
      {"smiles": "S=C(NC1CCCCC1)N1CCC(c2cnc[nH]2)CC1", "activity change, negative = inhibition": -15.2},
      {"smiles": "NC(CP(=O)(O)O)C(=O)O", "note": "(stereo not given)", "activity change, negative = inhibition": -7.17},
      {"smiles": "CC(C)NC(C)Cc1ccc(I)cc1", "note": "(stereo not given)", "activity change, negative = inhibition": -13.1},
      {"smiles": "C/C=C(/C)C(=O)O[C@H]1C(C)=C2[C@H]([C@@H]1OC(=O)CCCCCCC)[C@@](C)(OC(C)=O)C[C@H](OC(=O)CCC)[C@@]1(O)[C@H]2OC(=O)[C@@]1(C)O", "activity change, negative = inhibition": -7.2},
      {"smiles": "COc1cc(C(O)CN)ccc1O", "note": "(stereo not given)", "activity change, negative = inhibition": -11.6},
      {"smiles": "COc1ccc2c(c[n+](C)c3c4cc5c(cc4ccc23)OCO5)c1OC", "activity change, negative = inhibition": -8.68},
      {"smiles": "O=C(O)[C@@H]1CCN1", "activity change, negative = inhibition": 2.34},
      {"smiles": "CCCN(CCC)[C@@H]1CCc2ccc(O)cc2C1", "activity change, negative = inhibition": -3.84},
      {"smiles": "COC(=O)[C@@H](N)CCCN=C(N)N[N+](=O)[O-]", "activity change, negative = inhibition": -2.41},
      {"smiles": "NCCc1c[nH]c2ccccc12", "activity change, negative = inhibition": -9.49},
      {"smiles": "CCCCc1ccc(C(=O)O)nc1", "activity change, negative = inhibition": -12.3},
      {"smiles": "O=C(O)Cc1cnc[nH]1", "activity change, negative = inhibition": 4.81}
    ]}
  ]
}
